Data on 15 compounds can be found in PubChem BioAssay AID1004 (SRMLSC, 2008).

Structures are written as SMILES. A number with no mark means an inactive call. The source made the active and inactive calls.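 Rule for the calls: active = viability at 10 µM of 29.74% or lower, 3 SD below the compound median; inactive = the rest.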

The viability is a read-out of living cells in per cent, often relative to untreated cells.

The nature of the assay: viability of HCT116 lacking mutant beta-catenin – cell-based, DP diverse set, validation, pilot screen (AID 1004). As to conditions: HCT116 (mutant beta-catenin deleted) viability, CellTiter-Glo, 60 h; at 10 µM; active compounds read low. Background: Cellular ATP, detected with luciferase, serves as a proxy for viable cell number.
In the case of `C[C@@H]1CC[C@H]2[C@@H](C)C(=O)O[C@@H]3OC4(C)CC[C@@H]1[C@]32OO4`, the viability was 100%.
As for `CC[C@@]1(O)C(=O)OCc2c1cc1n(c2=O)-c2cc3ccccc3nc2C1`, the figure is 24.3% (active); as for `CCCC[C@H]1C(=O)O[C@H](C)[C@H](NC(=O)c2cccc(NC=O)c2OC)C(=O)O[C@@H](C)[C@@H]1OC(=O)CC(C)C`, 95.2%; as for `CC/C(=C(\c1ccccc1)c1ccc(OCCN(C)C)cc1)c1ccccc1`, 67.6%.
As for `CCCN1CCC[C@@H]2Cc3cn[nH]c3C[C@H]21`, the figure is 103%; as for `CN1C[C@H](CNC(=O)OCc2ccccc2)C[C@@H]2c3cccc4c3c(cn4C)C[C@H]21`, 80.4%.
As for `O[C@H]1[C@H](O)[C@@H](O)CN2CC[C@H](O)[C@H]12`, the figure is 95.4%; as for `N#Cc1nn(-c2c(Cl)cc(C(F)(F)F)cc2Cl)c(N)c1S(=O)C(F)(F)F` (stereo not given), 92.8%; as for `NCCc1c[nH]c2ccc(O)cc12`, 100%.
In the case of `CNc1ccc2oc(C[C@@H]3OC4(CC[C@@H]3C)O[C@H](C(C)C(=O)c3ccc[nH]3)[C@H](C)C[C@H]4C)nc2c1C(=O)O` (stereo not given in full), the viability was 9.98% (active).
As for `NCC(CC(=O)O)c1ccc(Cl)cc1` (stereo not given), the viability is 103%.
As for `N#CC(C#N)=Cc1cc(O)c(O)c([N+](=O)[O-])c1`, the figure is 101%; as for `OCC1CCCN2CCCCC12` (stereo not given), 99.4%.
As for `CC(C)c1cc2c(c(O)c1O)[C@@]1(C(=O)O)CCCC(C)(C)[C@@H]1CC2`, the figure is 103%; as for `C[C@@H]1O[C@@H](OC2CC(O)C3(CO)C4C(CCC3(O)C2)C2(O)CCC(C3=CC(=O)OC3)C2(C)C[C@H]4O)[C@H](O)[C@H](O)[C@H]1O` (stereo not given in full), 128%.
